# Source: PubChem BioAssay (NCATS)
# Results filed as inconclusive are left out. A call without a number means that no potency is given here. Some structures have more than one record in an assay (separate samples or runs), and their calls can disagree. Activity calls are given as the source filed them. Calls come from the whole dose curve; as a rule, active = well fitted inhibition curve with a large enough effect; inconclusive = small, poorly fitted or top-dose-only effect; inactive = flat fitted curve, though single readings scatter.
# How the values were obtained:
# Assay in all cases: qHTS profiling for inhibitors of Plasmodium falciparum proliferation (AID 504749); note: nearly all actives have a fitted effect of over 60% in size
# Conditions in all cases: P. falciparum in erythrocytes, SYBR Green DNA, 72 h; series mostly up to 28.7 µM
# CP305 = tested on: CP305
# Procedure, shortened: (§1)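 Readout was DNA-dye fluorescence from lysed cultures, ex 485/em 535 nm. Parasitized red cells had grown 72 h with compound; data scaled between 0.29 uM artemisinin and DMSO wells and corrected using vehicle-only plates.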
# CP315 = tested on: CP315
# Procedure, shortened: as §1
# CP325 = tested on: CP325
# Procedure, shortened: as §1
# CP329 = tested on: CP329
# Procedure, shortened: as §1
# DFO2036 = tested on: DFO2036
# Procedure, shortened: as §1
# DIV30 = tested on: DIV30
# Procedure, shortened: as §1
# Dd2 = tested on: Dd2
# Procedure, shortened: as §1
# ECU = tested on: ECU
# Procedure, shortened: as §1
# FAB9 = tested on: FAB9
# Procedure, shortened: as §1
# HB3 = tested on: HB3
# Procedure, shortened: as §1
# JCK = tested on: JCK
# Procedure, shortened: as §1
# N140 = tested on: N140
# Procedure, shortened: as §1
# P94_40 = tested on: P94_40
# Procedure, shortened: as §1
# CP297 = tested on: CP297
# Procedure, shortened: as §1
# CP335 = tested on: CP335
# Procedure, shortened: as §1
# DIV14 = tested on: DIV14
# Procedure, shortened: as §1
# DIV17 = tested on: DIV17
# Procedure, shortened: as §1
# GB4 = tested on: GB4
# Procedure, shortened: as §1
# ICS = tested on: ICS
# Procedure, shortened: as §1
# P93_24 = tested on: P93_24
# Procedure, shortened: as §1
# Potency is the fitted concentration of half-maximal effect.
Compound,Potency (CP305),outcome (CP315),outcome (CP325),outcome (CP329),outcome (DFO2036),outcome (DIV30),Potency (Dd2),Potency (ECU),outcome (FAB9),Potency (HB3),outcome (JCK),Potency (N140),Potency (P94_40),Potency (CP297),Potency (CP335),Potency (DIV14),Potency (DIV17),Potency (GB4),Potency (ICS),outcome (P93_24)
O=C1Nc2ccc(Cl)cc2C(C#CC2CC2)(C(F)(F)F)O1 (stereo unspecified),inactive,inactive,inactive,inactive,inactive,inactive,inactive,inactive,inactive,inactive,inactive,inactive,inactive,,,,,,,
C[C@@H](O)[C@H]1C(=O)N2C(C(=O)O)=C(S[C@@H]3CN[C@H](C(=O)N(C)C)C3)[C@H](C)[C@H]12,inactive,inactive,inactive,inactive,inactive,inactive,inactive,inactive,inactive,inactive,inactive,inactive,inactive,inactive,inactive,inactive,inactive,inactive,inactive,inactive
O=C(NCCN1CCOCC1)c1ccc(Cl)cc1,inactive,inactive,inactive,inactive,inactive,inactive,inactive,inactive,inactive,inactive,inactive,inactive,inactive,inactive,inactive,inactive,inactive,inactive,inactive,inactive
CC/C(=C(\c1ccccc1)c1ccc(OCCN(C)C)cc1)c1ccccc1,,inactive,,inactive,inactive,,,,inactive,inactive,inactive,,,inactive,,13.5 µM (active),,10.7 µM (active),12.6 µM (active),
NC(N)=Nc1nc(CSCC/C(N)=N/S(N)(=O)=O)cs1,inactive,inactive,inactive,inactive,inactive,inactive,inactive,inactive,inactive,inactive,inactive,inactive,inactive,inactive,inactive,inactive,inactive,inactive,inactive,inactive
Cc1cccc(C)c1OCC(C)N (stereo unspecified),,inactive,,inactive,inactive,,,inactive,inactive,inactive,inactive,,,,,,,13.5 µM (active),inactive,
CC(=O)CCCCn1c(=O)c2c(ncn2C)n(C)c1=O,inactive,inactive,inactive,inactive,inactive,inactive,inactive,inactive,inactive,inactive,inactive,inactive,inactive,inactive,inactive,inactive,inactive,inactive,inactive,inactive
NCCS,inactive,inactive,inactive,inactive,inactive,inactive,inactive,inactive,inactive,inactive,inactive,inactive,inactive,inactive,inactive,inactive,inactive,inactive,inactive,inactive
CCCCCN(C)CCC(O)(P(=O)(O)O)P(=O)(O)O,inactive,inactive,inactive,inactive,inactive,inactive,inactive,inactive,inactive,inactive,inactive,inactive,inactive,inactive,inactive,inactive,inactive,inactive,inactive,inactive
CCCCC1C(=O)N(c2ccccc2)N(c2ccccc2)C1=O,,,,,,,inactive,8.91 µM (active) and inactive,inactive,inactive,inactive,,,,,,,12 µM (active),11.2 µM (active),
Cc1cnc(C(=O)O)c[n+]1[O-],inactive,inactive,inactive,inactive,inactive,inactive,inactive,inactive,inactive,inactive,inactive,inactive,inactive,inactive,inactive,inactive,inactive,inactive,inactive,inactive
COc1ccccc1N1CCN(CCCNc2cc(=O)n(C)c(=O)n2C)CC1,inactive,inactive,inactive,inactive,inactive,inactive,inactive,inactive,inactive,inactive,inactive,inactive,inactive,inactive,inactive,inactive,inactive,inactive,inactive,inactive
CC1=C(/C=C/C(C)=C/C=C/C(C)=C/C(=O)Nc2ccc(O)cc2)C(C)(C)CCC1,15.1 µM (active),,,,,,11.2 µM (active),,,11.2 µM (active),,10 µM (active),11.2 µM (active),13.5 µM (active),,16.9 µM (active),16.9 µM (active),10.7 µM (active),11.2 µM (active),
CC(=O)c1ccc(S(=O)(=O)NC(=O)NC2CCCCC2)cc1,inactive,inactive,inactive,inactive,inactive,inactive,inactive,inactive,inactive,inactive,inactive,inactive,inactive,inactive,inactive,inactive,inactive,inactive,inactive,inactive
CCN1CCC[C@H]1CNC(=O)c1cc(S(N)(=O)=O)ccc1OC,inactive,inactive,inactive,inactive,inactive,inactive,inactive,inactive,inactive,inactive,inactive,inactive,inactive,inactive,inactive,inactive,inactive,inactive,inactive,inactive
COCCCCC(=NOCCN)c1ccc(C(F)(F)F)cc1,,inactive,,,,,,,,,,,,,,6.75 µM (active),6.75 µM (active),5.36 µM (active),,
CCN(CC)CCNC(=O)c1ccc(N)cc1,inactive,inactive,inactive,inactive,inactive,inactive,inactive,inactive,inactive,inactive,inactive,inactive,inactive,inactive,inactive,inactive,inactive,inactive,inactive,inactive

Compound,Potency (CP305),outcome (CP315),outcome (CP325),outcome (CP329),outcome (DFO2036),outcome (DIV30),Potency (Dd2),Potency (ECU),outcome (FAB9),Potency (HB3),outcome (JCK),Potency (N140),Potency (P94_40),Potency (CP297),Potency (CP335),Potency (DIV14),Potency (DIV17),Potency (GB4),Potency (ICS),outcome (P93_24)
O=C(O)Cc1cccc2ccccc12,inactive,inactive,inactive,inactive,inactive,inactive,inactive,inactive,inactive,inactive,inactive,inactive,inactive,inactive,,inactive,inactive,inactive,inactive,inactive
O=C(O)c1c(Cl)c(Cl)c(Cl)c(Cl)c1-c1c2cc(I)c(=O)c(I)c-2oc2c(I)c(O)c(I)cc12,inactive,inactive,inactive,inactive,inactive,inactive,inactive,inactive,inactive,inactive,inactive,inactive,inactive,,inactive,inactive,inactive,inactive,inactive,inactive
CCCNC(=O)NS(=O)(=O)c1ccc(Cl)cc1,inactive,inactive,inactive,inactive,inactive,inactive,inactive,inactive,inactive,inactive,inactive,inactive,inactive,inactive,inactive,inactive,inactive,inactive,inactive,inactive
O=C1NCC2(CCN(CCc3ccccc3)CC2)O1,inactive,inactive,inactive,inactive,inactive,inactive,inactive,inactive,inactive,inactive,inactive,inactive,inactive,inactive,inactive,inactive,inactive,inactive,inactive,inactive
Clc1ccc(Cn2c(CN3CCCC3)nc3ccccc32)cc1,inactive,inactive,inactive,inactive,inactive,,inactive,inactive,inactive,inactive,inactive,inactive,inactive,,inactive,,,,,
C[N+](C)(C)CCCCCC[N+](C)(C)C,inactive,inactive,inactive,inactive,inactive,inactive,inactive,inactive,inactive,inactive,inactive,inactive,inactive,inactive,inactive,inactive,inactive,inactive,inactive,inactive
O=C(O)c1cc(-c2ccccc2)nc2ccccc12,inactive,inactive,inactive,inactive,inactive,inactive,inactive,inactive,inactive,inactive,inactive,inactive,inactive,inactive,inactive,inactive,inactive,inactive,inactive,inactive
CC(=O)O[C@]1(C(C)=O)CC[C@H]2[C@@H]3C=C(Cl)C4=CC(=O)[C@@H]5C[C@@H]5[C@]4(C)[C@H]3CC[C@@]21C,,inactive,,inactive,inactive,,inactive,inactive,inactive,inactive,inactive,inactive,,,,,,,12.6 µM (active),
CCOC(=O)O[C@]1(C(=O)OCCl)CC[C@@H]2[C@H]3CCC4=CC(=O)C=C[C@]4(C)[C@@H]3[C@@H](O)C[C@@]21C,,inactive,inactive,inactive,inactive,,inactive,inactive,inactive,inactive,inactive,inactive,inactive,16.9 µM (active),inactive,inactive,inactive,inactive,inactive,inactive
COc1ccc(Cc2nccc3cc(OC)c(OC)cc23)cc1OC,inactive,inactive,inactive,inactive,inactive,inactive,inactive,inactive,inactive,inactive,inactive,inactive,inactive,inactive,inactive,inactive,inactive,inactive,inactive,
CN(C)CCC(c1ccccc1)c1ccccn1 (stereo unspecified),,inactive,inactive,,inactive,,inactive,inactive,inactive,inactive,inactive,inactive,,,7.57 µM (active),6.75 µM (active),9.53 µM (active),7.57 µM (active),inactive,inactive
O=C1NC(=O)C(c2ccccc2)(c2ccccc2)N1,inactive,,inactive,inactive,inactive,inactive,inactive,inactive,inactive,inactive,inactive,inactive,inactive,inactive,inactive,inactive,inactive,inactive,inactive,inactive
CC1(C)O[C@H]2C[C@@H]3[C@H]4CCC5=CC(=O)C=C[C@]5(C)[C@@]4(F)[C@@H](O)C[C@]3(C)[C@]2(C(=O)CO)O1,inactive,inactive,inactive,inactive,inactive,,inactive,inactive,inactive,inactive,inactive,inactive,,,inactive,,inactive,inactive,,inactive
CC(=O)N[C@@H](CS)C(=O)O,inactive,inactive,inactive,inactive,inactive,inactive,inactive,inactive,inactive,inactive,inactive,inactive,inactive,inactive,inactive,inactive,inactive,inactive,inactive,inactive
O=c1[nH]cnc2c1ncn2[C@H]1CC[C@@H](CO)O1,inactive,inactive,inactive,inactive,inactive,inactive,inactive,inactive,inactive,,inactive,inactive,inactive,inactive,inactive,inactive,,,10 µM (active),
CCN(CC)CCOC(=O)c1ccc(N)cc1,inactive,inactive,inactive,inactive,inactive,inactive,inactive,inactive,inactive,inactive,inactive,inactive,inactive,inactive,inactive,inactive,inactive,inactive,inactive,inactive
CCN(CC)C(=O)c1ccc(O)c(OC)c1,inactive,inactive,inactive,inactive,inactive,inactive,inactive,inactive,inactive,inactive,inactive,inactive,inactive,inactive,inactive,inactive,inactive,inactive,inactive,inactive
